In ChEMBL document CHEMBL1201862, “PubChem BioAssay data set” (2004):
Among all 400,000 compounds or so, about 2,100 (0.53%) were called active. Not shown: some 14% with an inconclusive outcome. How the calls were made is not given here. Only a selection was taken, and actives are over-represented in it overall.

biological target: Ataxin-2 (Homo sapiens) (UniProt Q99700); test: qHTS for Inhibitors of ATXN expression.; type: functional
Sequence (Q99700 whole entry): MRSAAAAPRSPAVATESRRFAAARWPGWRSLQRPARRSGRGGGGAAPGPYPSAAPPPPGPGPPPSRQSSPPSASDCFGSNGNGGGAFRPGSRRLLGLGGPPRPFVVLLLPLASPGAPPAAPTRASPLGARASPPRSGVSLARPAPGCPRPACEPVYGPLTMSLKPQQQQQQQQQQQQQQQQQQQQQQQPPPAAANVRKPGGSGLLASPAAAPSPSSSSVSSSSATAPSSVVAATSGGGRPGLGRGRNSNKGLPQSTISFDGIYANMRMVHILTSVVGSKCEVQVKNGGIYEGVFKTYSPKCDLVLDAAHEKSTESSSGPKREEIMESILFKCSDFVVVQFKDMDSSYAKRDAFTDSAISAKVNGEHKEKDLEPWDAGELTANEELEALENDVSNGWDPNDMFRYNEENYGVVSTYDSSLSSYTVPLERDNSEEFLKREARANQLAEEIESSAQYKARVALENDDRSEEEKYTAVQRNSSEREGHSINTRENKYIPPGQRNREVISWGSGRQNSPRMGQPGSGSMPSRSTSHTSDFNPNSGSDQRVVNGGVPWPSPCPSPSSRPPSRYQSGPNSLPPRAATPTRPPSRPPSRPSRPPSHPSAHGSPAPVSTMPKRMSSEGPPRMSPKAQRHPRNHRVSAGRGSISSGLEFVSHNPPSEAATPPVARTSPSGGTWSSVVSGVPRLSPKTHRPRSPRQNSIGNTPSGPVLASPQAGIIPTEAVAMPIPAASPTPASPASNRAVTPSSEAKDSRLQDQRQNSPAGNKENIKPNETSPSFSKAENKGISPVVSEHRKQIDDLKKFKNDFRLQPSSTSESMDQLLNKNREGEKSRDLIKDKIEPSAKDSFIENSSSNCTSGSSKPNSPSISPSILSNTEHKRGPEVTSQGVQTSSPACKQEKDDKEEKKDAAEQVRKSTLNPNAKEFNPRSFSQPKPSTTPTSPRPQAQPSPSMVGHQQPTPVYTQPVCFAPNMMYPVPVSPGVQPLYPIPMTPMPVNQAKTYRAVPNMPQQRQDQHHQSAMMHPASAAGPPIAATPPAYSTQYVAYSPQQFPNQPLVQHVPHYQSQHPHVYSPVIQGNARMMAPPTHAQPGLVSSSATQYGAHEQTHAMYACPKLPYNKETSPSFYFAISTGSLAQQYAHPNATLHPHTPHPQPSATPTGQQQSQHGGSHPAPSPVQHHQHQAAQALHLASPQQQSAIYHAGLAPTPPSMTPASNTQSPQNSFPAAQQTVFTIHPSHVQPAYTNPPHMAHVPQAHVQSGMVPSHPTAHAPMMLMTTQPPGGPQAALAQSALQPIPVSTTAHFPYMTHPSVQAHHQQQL

Structure (SMILES)	Potency
O=C(Cc1csc(Nc2nc(S)nc3ccccc23)n1)N1CCN(c2cccc(Cl)c2)CC1	inactive
COc1cccc2cc(C(=O)C3=C(O)C(=O)N(CCN4CCOCC4)C3c3ccc(Cl)cc3)oc12 (stereo not given)	inactive
CCOC(=O)c1c(NC(=O)C2=C(C)N=C(S)NC2c2ccc(C)cc2)sc(C)c1C (stereo not given)	inactive
Oc1ccc(NCc2cccs2)cc1	inactive
CC(C)CC(=O)NC(=S)NCc1ccccc1	inactive
O=C(c1cc(-c2ccc(F)cc2)nc2ccccc12)N1CCN(C2CCS(=O)(=O)C2)CC1 (stereo not given)	inactive
O=c1ccc2cc(O)c(O)cc2o1	inactive
O=c1c(-c2nc3ccccc3s2)cccn1Cc1ccccc1	inactive
COC(=O)c1c(NC(=O)c2ccc(S(=O)(=O)N(C)C3CCCCC3)cc2)sc2c1CCN(C)C2	inactive
CCC(C)[C@H]1CN=C(S)N1CCc1cc(C(F)(F)F)cc(C(F)(F)F)c1 (stereo not given in full)	35.5 µM (active)
CC1CC(=NNC(=O)C2COc3ccccc3O2)CC(C)(C)C1 (stereo not given)	inactive
CCc1ccc(C2=CC(c3cc(Br)ccc3F)n3ncnc3N2)cc1 (stereo not given)	inactive
O=[N+]([O-])c1ccc(-c2ccc(/C=N/Nc3nc(N4CCCCC4)nc(N4CCCCC4)n3)o2)cc1	inactive
CCN(CC)CC(C)CNC(=O)c1cc(-c2ccc(Br)s2)nc2ccccc12 (stereo not given)	14.1 µM (active)
CCn1cc(C(=O)N2CCCC(N3CCN(c4cccc(C(F)(F)F)c4)CC3)C2)cn1 (stereo not given)	inactive
NC(=O)C[n+]1ccc(C=NO)cc1	inactive
O=C(CCl)Nc1ccc(Oc2cnc3ccccc3n2)cc1	20 µM (active)
Oc1ccc(/C=C/c2ccnc3ccccc23)cc1	inactive
CN1CCN(c2nc(-c3cccnc3)nc3scc(-c4ccccc4)c23)CC1	inactive
CCOC(=O)CNc1c(-c2ccc(F)cc2)nc2cnccn12	inactive
COc1ccccc1NC(=O)c1sc2nc(C)c(C(=O)Nc3ccc(Cl)cc3)c(-c3ccc(Br)cc3)c2c1N	inactive
Cc1cccc(N2CCN(C(=O)Cn3ncc4c3-c3cc(C)ccc3OC4)CC2C)c1 (stereo not given)	39.8 µM (active)
CCN1CCN(C(c2cccs2)C(C)NC(=O)C(C)C)CC1 (stereo not given)	inactive
CCN(CC)c1ccc2c(C)c(Cl)c(=O)oc2c1	inactive
CC1CCCCC1NC(=O)CN1C(=O)c2cccc(N)c2C1=O (stereo not given)	inactive
C=CC[C@H](CC(=O)N(CCO)Cc1ccccc1)C(=O)NC[C@@H](OC(=O)[C@@H](CC=C)Cc1ccc(F)cc1)c1ccccc1	28.2 µM (active)
CC(=O)Nc1ccc2nc3c(=O)n(C)c(=O)n(C)c3nc2c1	inactive

Structure (SMILES)	Potency
Cc1c(C)c2cc(Cl)c(O)c(CN3CCN(C)CC3)c2oc1=O	inactive
CC(NC(=O)OC(C)(C)C)C(=O)Oc1ccc2ccc(=O)oc2c1 (stereo not given)	inactive
Cc1c(-c2ccccc2)c(=O)oc2c(CN3CCOCC3)c(O)ccc12	inactive
COCC(=O)Nc1nc2n(n1)C(c1ccccc1)CC(c1ccc(OC)cc1)N2 (stereo not given)	inactive
COc1ccccc1CNC(=O)Cc1cc(O)nc(O)n1	inactive
COc1ccc(CN2COc3ccc4c(-c5ccccc5)cc(=O)oc4c3C2)cc1OC	inactive
COc1ccc(OC)c(NC(=O)CSc2c3c(nc4ccccc24)CCCC3)c1	39.8 µM (active)
Cc1cc(C)cc(OCC(=O)NC2CCCc3ccccc32)c1 (stereo not given)	inactive
Cc1cccn2c(=O)c3cc(C(=O)NC4CCCC4)c(=N)n(CCc4ccccc4)c3nc12	inactive
Cc1cccn2c(=O)c3cc(C(=O)NCc4cccnc4)c(=N)n(CCCO)c3nc12	inactive
O=C(NCCOc1ccccc1Cl)C(=O)c1c[nH]c2ccccc12	inactive
CC(C)c1ccc2nc3sc(C(=O)N4CCc5ccccc5C4)c(N)c3cc2c1	inactive
COc1cnc(-c2ccccc2)nc1Oc1ccc(Cl)cc1C	inactive
COc1ccc(CNC(=O)C/C(C)=N/NC(=O)c2ccc([N+](=O)[O-])cc2Cl)cc1	inactive
CN(Cc1ccc(Cl)s1)C(=O)CCl	23.8 µM (active)
O=S(=O)(Nc1ccc(-c2cn3cccnc3n2)cc1)c1ccccc1	inactive
CN(C)CCCN=C(S)Nc1ccc(Oc2ccccc2)cc1	inactive
CC(C)(CNC(=O)c1ccc(S(=O)(=O)Nc2cccc(C(F)(F)F)c2)cc1)N1CCOCC1	inactive
C=CCNC(=O)C(C#N)c1nc2ccccc2nc1N1CCCCCC1 (stereo not given)	inactive
CN1C(=O)c2cccc(NCCCN3C(=O)c4ccccc4C3=O)c2C1=O	inactive
COCCCn1c(=N)c(C(=O)NCC2CCCO2)cc2c(=O)n3ccccc3nc21 (stereo not given)	inactive
CCOC(=O)CCS(=O)(=O)c1nc(-c2ccccc2)cc(C(F)(F)F)n1	31.6 µM (active)
CNc1ccc2c3c(cccc13)C(=O)N(C)C2=O	inactive
CNC(=O)c1ccc(NC(=O)CC2SC(N3CCCC3)=NC2=O)cc1 (stereo not given)	inactive
CCOC(=O)C1=NN(C(=O)c2ccccc2)C(O)(c2ccc(C)cc2)C1 (stereo not given)	inactive
COc1cc(/C=C/C(=O)Nc2ccc(S(=O)(=O)Nc3onc(C)c3C)cc2)cc(OC)c1OC	inactive
NC(Cc1ccc(F)cc1)c1csc(Nc2nccc(C(F)(F)F)n2)n1 (stereo not given)	39.8 µM (active)

Structure (SMILES)	Potency
Cn1c(C(=O)NC2CCCCC2)cc2c(=O)n3ccccc3nc21	inactive
COc1cc(NS(=O)(=O)c2ccc(N/C=C\C(=O)c3ccc(F)cc3)cc2)nc(OC)n1	inactive
CCCCCCCCN1C(=O)[C@H](CC(=O)NCc2cccs2)C[C@@]2(C(=O)OCC)CCCC=C12	39.8 µM (active)
CCNC(=O)c1cc2c(=O)n3cccc(C)c3nc2n(Cc2ccc(C)cc2)c1=N	inactive
CSCC(=O)Nc1cc(C)on1	inactive
Cc1ccccc1Nc1cccc2nonc12	inactive
CC(C)c1ccc2c(c1)CCC1C(C)(CN)CCCC21C (stereo not given)	39.8 µM (active)
Cc1ccc(NC(=O)CN(C)C(=O)Cn2ncc(Cl)c(Cl)c2=O)cc1	28.2 µM (active)
COc1ccc(/C=N/NC(=O)c2cccc(C(F)(F)F)c2)cc1	inactive
CC(C)NCC(O)Cn1c2c(c3ccccc31)CCc1c-2cnn1-c1ccccc1 (stereo not given)	25.1 µM (active)
CC#CCN(Cc1ccco1)C(=O)C1CCC(=O)N(CCc2cccc(F)c2)C1 (stereo not given)	inactive
COc1cc(/C=C/C(=O)c2ccc3c(c2)OCO3)cc(Cl)c1O	inactive
Cc1nc(C)c(C(=O)OCC(=O)Nc2ccccc2)s1	inactive
O=C(C1=NN(c2ccccc2)C2C(=O)N(c3cccc(Cl)c3)C(=O)C12)c1ccccc1 (stereo not given)	inactive
CCOc1ccc(C(=O)c2oc3ccccc3c2NC(=O)c2cc(-c3ccccc3)on2)cc1	inactive
COc1c(C)cc(Br)cc1C(=O)Nc1ccccc1N1CCN(C(=O)c2ccccc2)CC1	inactive
CCOc1ccc(CCN2C(=O)C(=O)N([C@@H](CC(C)C)CN3CCC[C@H]3CN3C(=O)C(=O)NC[C@@H]3Cc3ccccc3)C[C@@H]2Cc2ccccc2)cc1	25.1 µM (active)
C[C@H]1CN([C@@H](C)CO)C(=O)c2cccc(NC(=O)Nc3ccc(C(F)(F)F)cc3)c2O[C@@H]1CN(C)S(=O)(=O)c1ccc(Cl)cc1	25.1 µM (active)
Cc1ccc(C(=O)CC(=O)c2ccc(C)cc2O)cc1	inactive
CCC1CCCCN1CCCNC(=O)c1cc2c(Cl)nc3ccccc3c2s1 (stereo not given)	31.6 µM (active)
CC(C)=CCC/C(C)=C/CNC(=O)CC1C[C@H](C(=O)N2CCOCC2)[C@@]2(C)c3[nH]c4ccccc4c3CCN2C1=O (stereo not given in full)	31.6 µM (active)
Cn1cc(/C=C2\SC(=O)N(c3ccccc3)C2=O)c2ccccc21	inactive
CCOc1ccc(Cl)cc1S(=O)(=O)N1CCC(C(=O)NC2CC2)CC1	inactive
CCOC(=O)C1=C(COC(=O)COc2cccc(C)c2C)NC(=O)NC1C (stereo not given)	inactive
CN(C)/C=N/c1nc2ccccc2nc1N1CCCC1	inactive
CCOc1ccccc1NC(=O)c1c(NC(=O)Cc2ccc(OC)cc2)sc2c1CCC2	25.1 µM (active)
Cn1c2ccccc2c2nnc(N/N=C/c3ccc(O)cc3)nc21	inactive

Structure (SMILES)	Potency
COc1ccc(-c2cc(C(F)F)n3ncc(C(=O)Nc4cc(C)on4)c3n2)cc1	inactive
CN1C(=O)/C(=N\c2ccc(Cl)cc2)c2c3ccccc3c(O)c3cccc1c23	inactive
CCCCNc1c(N)n(CCC)c(=O)[nH]c1=O	inactive
COC(=O)c1cc(=O)n(-c2ccc(F)cc2)/c(=N/c2ccc(F)cc2)s1	23.8 µM (active)
[O-][n+]1onc2c1CCc1nnc(-c3ccccc3)cc1-2	39.8 µM (active)
CCc1ccc(CN2CCN(c3ncccn3)CC2)cc1	inactive
CCCCn1c(CNC(=O)C23CC4CC(CC(C4)C2)C3)nnc1SCC(=O)Nc1ccc(C)cc1	35.5 µM (active)
Cc1c(O[C@@H]2O[C@H](CO)[C@@H](O)[C@H](O)[C@H]2O)ccc2c1oc(=O)c1ccccc12	inactive
Nc1nc2nccc(-c3cccnc3)n2n1	inactive
C[C@]12c3[nH]c4ccc(Cl)cc4c3CCN1C(=O)[C@@H](CC(=O)NCc1cccc(C(F)(F)F)c1)C[C@@H]2C(=O)N1CCCCC1	35.5 µM (active)
O=C(C=P(c1ccccc1)(c1ccccc1)c1ccccc1)c1ccccc1-c1ccccc1C(=O)C=P(c1ccccc1)(c1ccccc1)c1ccccc1	20 µM (active)
Cc1cccc(C)c1NC(=O)Cn1nnc(-c2ccc(N3CCOCC3)cc2)n1	39.8 µM (active)
Cc1ccc(-c2nc3ncccc3o2)cc1N	inactive
Cc1ccc(NC(=O)c2ccc(Nc3c([N+](=O)[O-])cc([N+](=O)[O-])cc3[N+](=O)[O-])cc2)cc1	15.8 µM (active)
CCC(=C(c1ccc(OC)cc1)c1ccc(OC)cc1)c1cn(CC(O)CN(CCO)CCO)c2ccccc12 (stereo not given)	39.8 µM (active)
O=C(c1ccccc1)c1ccsc1C(=O)c1ccccc1	inactive
O=C(COC(=O)Cc1c[nH]c2ccccc12)Nc1cc(S(=O)(=O)N2CCOCC2)ccc1Cl	inactive
CCCc1cc(C(=O)Nc2cc(C)on2)no1	inactive
CCn1nc(-c2ccccc2)c2nc3ccccc3nc21	inactive
Cc1noc(C)c1COC(=O)c1cc(S(=O)(=O)N2CCOCC2)ccc1F	inactive
COC(=O)c1ccc(NCc2c(O)ccc(O)c2Br)cc1Cl	28.2 µM (active)
CCCCCn1c(=O)[nH]c2cc(C(=O)NCCCN3CCCCC3C)ccc2c1=O (stereo not given)	inactive
COc1ccc(NC(=O)CN2CCN(CC(=O)Nc3ccc(OC)cc3)CC2)cc1	inactive
Cc1cccc(C)c1N=C(S)NCCc1ccc(O)c(O)c1	inactive
